Reference: PubChem BioAssay (NCATS)
Inconclusive results are not listed. Activity calls are given as the source filed them. Calls follow the shape of the dose curve; as a rule, active = well fitted cell-killing curve with a large enough effect; inconclusive = small, poorly fitted or top-dose-only effect, or effect the other way; inactive = flat fitted curve, though single readings scatter. *1 amine or outer side, *2 acyl side, *3 side chain or, on linkers, in order; H or OH if unused. Where a SMILES comes first, the peptide text is derived from it. Bridges are numbered along the chain shown (N, C = ends). [ ]: non-standard residue; d: D form. The star is where a group is joined. pTerphenylCO(4''-OnC5H11) = CCCCCOc1ccc(-c2ccc(-c3ccc(C(=O)*)cc3)cc2)cc1; Orn(4R-OH,5R-OH) = O=C([C@H](C[C@@H](O)[C@@H](O)N[*:3])N[*:1])[*:2]; hTyr(3S-OH,4S-OH) = N[C@H](C(=O)O)[C@H](O)[C@@H](O)c1ccc(O)cc1; Pro(3S-OH,4S-Me) = C[C@H]1CN[C@H](C(=O)O)[C@H]1O; Hyp = O=C(O)[C@@H]1C[C@@H](O)CN1

tested on: CASKI; test: Primary qHTS to identify gynecologic anti-cancer compounds using libraries of approved drugs and bioactive compounds (AID 1345084); conditions: Gynecologic cancer cell panel viability, ATPlite luminescence, 48 h; series mostly up to 57.5 µM; activity change, negative = cytotoxicity: at the top concentration; also: nearly all actives have a fitted effect of over 55% in size
Method in brief: (§1)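 Five-concentration response, 48 h; readout is ATP-driven luciferase luminescence.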
% is scaled to controls: 0 for no effect and ±100 for the full control effect.

SMILES | activity change, negative = cytotoxicity
CN(C)C(=O)Nc1cc(-c2ccccc2)ccc1N(C)C | 0.107% (inactive)
C/C(=C\CO[C@@H]1O[C@H](CO[C@H]2OC[C@](O)(CO)[C@H]2O)[C@@H](O)[C@H](O)[C@H]1O)C(C)(C)O | -12% [at 25.3 µM] (inactive)
CC[C@@H](Nc1c(Nc2cccc(C(=O)N(C)C)c2O)c(=O)c1=O)c1cc(C(C)C)co1 | 9.25% (inactive)

tested on: Es-2; test: as above; conditions: Gynecologic cancer cell panel viability, ATPlite luminescence, 48 h; series mostly up to 57.5 µM; activity change, negative = cytotoxicity: at the top concentration
Method in brief: as §1

SMILES | activity change, negative = cytotoxicity
CC(OC1OCCN(Cc2n[nH]c(=O)[nH]2)C1c1ccc(F)cc1)c1cc(C(F)(F)F)cc(C(F)(F)F)c1 (stereo unspecified) | -3.33% (inactive)
Fc1ccc(-c2cncc(CN3CCN(c4cccc5c4OCCO5)CC3)c2)cc1 | -5.94% (inactive)
C=C(CCC1C(C)(O)CCC2C(C)(C)C(O)CCC12C)C(O)CO (stereo unspecified) | 7.65% [at 38.5 µM] (inactive)
CCC[C@@]1(CCc2ccccc2)CC(O)=C([C@H](CC)c2cccc(NS(=O)(=O)c3ccc(C(F)(F)F)cn3)c2)C(=O)O1 | -0.0077% (inactive)
COc1ccc([C@H]2Cc3cccc(O)c3C(=O)O2)cc1OC | 1.5% (inactive)
C/C=C(/C)C(=O)OC1C=C2C3C(C)C(C)C(OC(=O)C(C)C(C)O)CC3(C)CCC2(C)C2(C)CC(OC(C)=O)C3C(C)(C)C(O)C(=O)CC3(C)C12 (stereo unspecified) | 14.7% [at 25.3 µM] (inactive)
CN1CCN(C2=Nc3ccccc3Nc3ccc(Cl)cc32)CC1 | -0.0585% (inactive)
COc1ccc(NC(=O)c2ccc(-c3ccc(C(=N)N)cc3C)cc2)cc1N1CCN(C)CC1 | 0.592% (inactive)
O=C(c1ccccn1)N(Cc1cccs1)C1(C(=O)NC2CCCCC2)CCCCC1 | -28% (inactive)
O=c1cc(OCc2ccc(F)cc2)ccn1-c1ccc(OCCN2CCCC2)cc1 | 4.81% (inactive)
Cc1cccc(N2CCN(C(=O)c3cc(S(=O)(=O)N(C)C)ccc3N3CCCC3)CC2)c1C | 2.7% (inactive)
N#CC(CCCN1CCN(/N=C/c2cccnc2)CC1)(c1ccccc1)c1ccccc1 | 6.38% (inactive)
Cc1cccc(C#Cc2cc(F)cc(C#N)c2)n1 | 2.66% (inactive)
COc1ccncc1C(=O)NC(=O)Nc1ccc(-c2ccccc2)c(C(F)(F)F)c1 | 0.508% (inactive)
Clc1ccc(Cn2c(Cc3ccccc3)nc3ccccc32)cc1 | 6.4% (inactive)
Cc1cc2sc(NC(=O)Cc3ccccc3)nc2cc1Cl | -0.644% (inactive)
O=C(Cc1c(F)cccc1F)Nc1cc(OCc2ccc(Cl)cc2)ccn1 | 1.92% (inactive)

SMILES | activity change, negative = cytotoxicity
O=C(c1cc(Cc2n[nH]c(=O)c3ccccc23)ccc1F)N1CCCNCC1 | 6.61% (inactive)
CCC(C)/C=C(C)/C=C/C1=CC2=CC(=O)C3(C)OC(C)(O)C(C(=O)OC)C3C2=CO1 (stereo unspecified) | 1.71% [at 25.3 µM] (inactive)
CNc1cc2[nH]c(=O)n(-c3ccc(NC(=O)NS(=O)(=O)c4ccc(Cl)s4)cc3)c(=O)c2cc1F | 6.24% (inactive)
COc1ccc(-n2c(SCCCN3C(=O)c4cccc5cccc(c45)C3=O)nnc2-c2ccncc2)cc1 | 7.72% (inactive)
C=C1C(=O)OC2/C=C(\CO)CC/C=C(\C=O)C(O)C(OC(=O)C(C)CC)C12 (stereo unspecified) | -21.6% [at 38.5 µM] (inactive)
O=C(Nc1ccccc1C(=O)Nc1ccc(CCO)cc1)c1ccc([N+](=O)[O-])cc1 | -2.56% (inactive)
CC1(C)CC[C@]2(C(=O)O)CC[C@]3(C)C(=CCC4[C@@]5(C)C[C@@H](O)[C@H](O)[C@@](C)(CO)C5CC[C@]43C)[C@@H]2[C@@H]1O (stereo partly specified) | 5.88% [at 25.3 µM] (inactive)
C=C(C(=O)OC[C@H]1O[C@@H](OC(=O)/C=C/c2ccccc2)[C@H](O)[C@@H](O)[C@@H]1O)C(O)CO (stereo partly specified) | -7.92% [at 25.3 µM] (inactive)
COc1ccccc1OCCNCC(O)CCOc1cccc2[nH]c3ccccc3c12 (stereo unspecified) | -1.73% (inactive)
CC(C)/C=C1\NC(=O)C(C(C)C)n2c1nc1ccccc1c2=O (stereo unspecified) | 14.6% [at 38.5 µM] (inactive)
CCCCCOc1ccc(-c2ccc(-c3ccc(C(=O)N[C@H]4C[C@@H](O)[C@@H](O)NC(=O)[C@@H]5[C@@H](O)[C@@H](C)CN5C(=O)[C@H]([C@@H](C)O)NC(=O)[C@H]([C@H](O)[C@@H](O)c5ccc(O)cc5)NC(=O)[C@@H]5C[C@@H](O)CN5C(=O)[C@H]([C@@H](C)O)NC4=O)cc3)cc2)cc1 ({pTerphenylCO(4''-OnC5H11)}-[Orn(4R-OH,5R-OH)]T[Hyp][hTyr(3S-OH,4S-OH)]T[Pro(3S-OH,4S-Me)]; lactam 1-C) | 5.16% [at 25.3 µM] (inactive)
COc1ccccc1C(=O)Nc1cc2c(cc1N1CCCC1)n(C)c(=O)n2C | 4.92% (inactive)
C=C1C(=O)OC2C1CCC1(C)C(O)CCC(=C)C21 (stereo unspecified) | -0.957% (inactive)
Cc1nc(C#Cc2ccnc(Cl)c2)c(C)n1-c1ccc(OC(F)(F)F)cc1 | 9.39% (inactive)
COc1cc(CCc2ccc(OCC=C(C)C)cc2)cc(OC)c1OC | -8.81% [at 38.5 µM] (inactive)
CC(=O)[C@H]1CC[C@H]2[C@@H]3CC=C4C[C@@H](OS(=O)(=O)O)CC[C@]4(C)[C@H]3CC[C@]12C | 7.37% (inactive)
